Screening data: PubChem, Center for Chemical Genomics, University of Michigan
Dicer processing – human Dicer pre-microRNA cleavage inhibition; AID 1347074; cat-ELCCA pre-miR-21 Dicer processing, chemiluminescence; stronger effect = higher value; hit rate 6% among 47,000; z-score at 25 µM; in the data active = z-score above about 3, passing the limit was not always enough;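 also: higher signal means more uncleaved substrate so more Dicer inhibition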
Each line names hits and unclear results; the compound was inactive in the other large screens. Only a selection was taken, and hits are over-represented in it overall.

O=C(Cn1c(=O)sc2ccccc21)Nc1nc(-c2ccc(Br)cc2)cs1	none
CCOc1ccc(-c2nn3c(-c4ccccc4Cl)nnc3s2)cc1	none
Cn1c(SCc2nc(-c3ccccc3)no2)nnc1C1CCCCC1	none
Cc1nc2ccccn2c1-c1csc(Nc2ccc(Cl)cc2)n1	Dicer processing 7.1
CN(C)c1ccc(C=C2C(=O)N(c3ccccc3)C(=O)N(c3ccccc3)C2=O)cc1	none
Cc1nn2cc(-c3cccc([N+](=O)[O-])c3)nc2s1	none
O=C(CN1C(=O)c2ccccc2S1(=O)=O)NCCSCc1ccc(Cl)cc1	none
O=C(O)c1ccc(-n2nnnc2SCc2cccc(Br)c2)cc1	Dicer processing 4.9
CC1=CC2CC1C1C(=O)N(c3ccc(OC(F)(F)F)cc3)C(=O)C21 (configuration not stated)	none
CN=C(N)NCCC[C@H](N)C(=O)O	none
Cc1cnc(N2CCN(NC(=S)Nc3cccnc3)CC2)c(Cl)c1	none
COc1ccc(COC(=O)C2=C(C)NC3=C(C(=O)CCC3)C2c2ccc(OC(C)=O)c(OC)c2)cc1 (configuration not stated)	none
CN1C(=O)C2(/C(=C(/O)c3ccc(F)cc3)C(=O)C(=O)N2CCN2CCOCC2)c2ccccc21 (configuration not stated)	none
O=C1/C(=C/c2ccsc2)CC/C1=C\c1cccs1	none
Cc1ccc(/C=N\Nc2nc3ccccc3nc2/C=C/c2cccs2)cc1	none
O=[N+]([O-])c1cc(Cl)ccc1S(=O)(=O)c1ccc(Cl)cc1	none
Cc1nnc2n1NC(c1ccc(F)cc1)C(C(=O)Nc1ccc(Br)cc1Cl)S2 (configuration not stated)	Dicer processing 3.4
CCOc1ccc(NCN2C(=O)c3ccc([N+](=O)[O-])cc3C2=O)cc1	none
O=C(Cn1c(=O)oc2ccccc21)Nc1nnc(SCC(=O)N2CCCCC2)s1	none
Clc1ccc(CSc2ccc(-c3ccccn3)s2)cc1	none
CCN(CC)CCCNc1oc(-c2ccc(F)cc2)nc1C#N	none
O=c1cc(CSC(=S)N2CCSCC2)c2ccccc2[nH]1	none
CCOC(=O)c1cnc(C(F)(F)F)nc1Oc1ccccc1	none
CSc1ccc(/C=N/NC(N)=O)s1	none
CCN(CC)C(=O)Cn1cc(C(=O)C2CC2)c2ccccc21	Dicer processing 4.1
Cc1cc(-c2nc(C)c(C(=O)NNC(=O)Nc3ccc(Cl)cc3Cl)s2)no1	Dicer processing 3.11
COc1ccc(CCN2C(=O)CSC2c2ccc3c(c2)OCO3)cc1OC (configuration not stated)	none
CSC1=N/C(=C/c2ccco2)C(=O)N1	none
O=C(c1cccc(C(=O)N2CCc3ccccc32)c1)N1CCc2ccccc21	none
CCOC(=O)CSc1sc(C(=O)OCC)c(C)c1C#N	none
CCOC(=O)C1=C(C)NC2=C(C(=O)CC(c3ccccc3)C2)C1c1ccc(C)o1 (configuration not stated)	none
COc1ccc(C2CC(C(F)(F)F)n3nc(C(N)=O)cc3N2)cc1OC (configuration not stated)	none
CCOc1ccc(-c2nc(-c3ccc(OC)cc3)no2)cc1OCC	none
COc1ccccc1N1CCN(CN2C(=O)C(=O)c3cc(Br)ccc32)CC1	none
CC1CCN(C(=O)c2cc3n(n2)C(C(F)(F)F)CC(c2ccc(Br)cc2)N3)CC1 (configuration not stated)	Dicer processing 5.4
CC(=O)Nc1ccc(S(=O)(=O)Oc2c(Cl)cc(C)cc2Cl)cc1	Dicer processing 4.5
CCOC(=O)c1nnn2c1nc(SC(C(C)=O)C(=O)OCC)c1ccccc12 (configuration not stated)	none
CC1=C(C(=O)OCCc2ccccc2)C(c2ccc(Br)cc2)C2=C(CCCC2=O)N1 (configuration not stated)	none
CCCOCCOC(=O)C1=C(C)NC2=C(C(=O)CCC2)C1c1ccc(OC)cc1OC (configuration not stated)	none
O=C1CSC2=NC3=C(CCc4ccccc43)C(c3ccccc3Cl)N12 (configuration not stated)	none
Cc1c2c(=O)n(-c3ccccc3)[nH]c2cc(=O)n1CCc1c[nH]c2ccccc12	Dicer processing 3
CNC(=O)Cc1c(Cl)sc2ccccc12	none
CC(c1ccccc1)n1c(SCC(=O)c2ccc(F)cc2)n[nH]c1=O (configuration not stated)	none
C=CCNc1nc(-c2ccccc2)cs1	none
CCN1C(=O)C2(/C(=C(/O)c3ccc(OC)cc3)C(=O)C(=O)N2CCCN(C)C)c2ccccc21 (configuration not stated)	Dicer processing 3.3
COC(=O)C(C(=O)Nc1cc(C)on1)C1CCCC1 (configuration not stated)	none
Cc1cn2c(nc1=O)OC1[C@@H](O)[C@@H](CO)O[C@H]12 (some centres not stated)	none
N#Cc1c(-c2ccccc2)nc(N/N=C/c2ccco2)[nH]c1=O	none
Cc1ccc(/C(O)=C2/C(=O)C(=O)N(CCCN3CCOCC3)C23C(=O)N(C)c2ccccc23)cc1F (configuration not stated)	none
CCC(=O)Oc1cc(C)c2sc3ccccc3c(=O)c2c1	Dicer processing 4.4
CCN(CC)C(=S)Nc1cccc(SC)c1	none
O=C1CC(c2ccc3c(c2)OCO3)c2c(n[nH]c2-c2ccc(Cl)cc2)N1 (configuration not stated)	none
CCOC(=O)Cc1cnc(N/N=C2\CCCc3cc(OC)ccc32)s1	none
CCOC(=O)C1CCN(S(=O)(=O)c2ccc(-c3csc(C)n3)s2)CC1	none
